Test results as given in article PMC5540273 (PLoS ONE, 2017).

Key:
Conditions in all cases: concentration: 1 μM, replicates: in singlicate; n = 1
SGK3 = system: SGK3
SGK = system: SGK
SIK2 = system: SIK2
SIK = system: SIK
SLK = system: SLK
SNARK = system: T1, SNARK
T1 construct: gene NUAK2

SNRK = system: SNRK
SRC = system: SRC
SRMS = system: SRMS
SRPK1 = system: SRPK1
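Note: KINOMEscan kinase panel screen.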

SMILES | %Inh (SGK3) | %Inh (SGK) | %Inh (SIK2) | %Inh (SIK) | %Inh (SLK) | %Inh (SNARK) | %Inh (SNRK) | %Inh (SRC) | %Inh (SRMS) | %Inh (SRPK1)
CC(=O)c1cccc(NC(=O)NC2CCN(c3ccnc(Nc4ccc(F)cc4)n3)C2)c1 (centres unmarked) [GSK1379710] | 5% | 18% | 9% | 0% | 2% | 19% | 7% | 0% | 8% | 21%
CCn1c(-c2ccccc2)nc2cnccc21 [SB-733416] | 0% | 9% | 5% | 3% | 28% | 0% | 0% | 0% | 0% | 11%
Cc1cccc2c(-c3ccncn3)c(-c3ccc(F)cc3)nn12 [GW515532] | 2% | 12% | 39% | 0% | 13% | 0% | 0% | 0% | 0% | 33%
COc1ccc(-c2coc3ccc(-c4nnc(C)o4)cc23)cc1 | 0% | 0% | 3% | 0% | 5% | 0% | 0% | 20% | 0% | 9%
O=C1NC(=O)C(c2ccc(Cl)cc2)=C1Nc1cccc(Cl)c1 [SB-317651] | 0% | 0% | 0% | 0% | 14% | 0% | 0% | 2% | 0% | 0%
